# Where “and” joins values, the source holds several entries; their conditions need not be identical. Identical values can stand only once. Records with an inconclusive call do not appear. Entries that show only a call come without a potency. More than one record can exist for a structure, and the calls need not agree. Calls of active or inactive are those of the source. Unless noted, the call rests on the fitted dose curve; in most records, active means well fitted curve in the direction sought with a large enough effect in the repeat runs; inconclusive means weak or mixed curves; inactive means no such curve, though single readings can be large; an effect the other way counts as inactive or inconclusive.
# Assays:
# [1] = qHTS assay to identify small molecule agonists of the peroxisome proliferator-activated receptor delta (PPARd) signaling pathway - cell viability counter screen (AID 743211); further: nearly all actives have a fitted effect of over 55% in size; further: potency means the concentration at half of the fitted maximal effect
# Method in brief: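 HEK293H PPARd-bla, 3000 cells/well; 5 h preincubation 37C/5% CO2; cpd in DMSO, 17 h 37C; B/G FRET substrate 2 h RT; CellTiter-Glo 30 min RT, luminescence.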
# [2] = target: Peroxisome proliferator-activated receptor delta (Homo sapiens) (UniProt Q03181); assay: qHTS assay to identify small molecule agonists of the peroxisome proliferator-activated receptor delta (PPARd) signaling pathway (AID 743212; calls by dose curve;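 further: HEK293H cells with PPARd UAS beta-lactamase reporter GeneBLAzer system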)
# Method in brief: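 Beta-lactamase reporter readout: a ratiometric FRET signal from the LiveBLAzer substrate after 2 h at room temperature. Compound exposure at 37 °C in PPARδ-bla HEK293H cells driven by an upstream activator sequence.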
# [3] = qHTS assay to identify small molecule antagonists of the peroxisome proliferator-activated receptor delta (PPARd) signaling pathway - cell viability counter screen (AID 743213); further: nearly all actives have a fitted effect of over 50% in size; further: potency means the concentration at half of the fitted maximal effect
# Method in brief: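 Viability counter-screen, qHTS format: PPARd-bla HEK293H, L165041 300 nM final, 17 h compound exposure at 37 C, CellTiter-Glo luminescence after 30 min RT.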
# [4] = target: Peroxisome proliferator-activated receptor delta (Homo sapiens) (UniProt Q03181); assay: qHTS assay to identify small molecule antagonists of the peroxisome proliferator-activated receptor delta (PPARd) signaling pathway (AID 743215; active means well fitted inhibition curve with a large enough effect in the signal ratio in the repeat runs, not every such curve was filed as active; the % refers to the signal ratio;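 further: cells stimulated with agonist L165041 at 300 nM final during compound exposure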; further: potency means the concentration at half of the fitted maximal effect)
# Method in brief: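 Here, a reporter line (HEK293H, beta-lactamase under a UAS) measures PPARd signaling. Compounds are tested against agonist L165041 at 300 nM final concentration over 17 h at 37 C, with fluorescence read after substrate.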
# [5] = target: Bile acid receptor (Homo sapiens) (UniProt Q96RI1); assay: qHTS assay to identify small molecule antagonists of the farnesoid-X-receptor (FXR) signaling pathway (AID 743217; active means well fitted inhibition curve with a large enough effect in the signal ratio in the repeat runs, not every such curve was filed as active; the % refers to the signal ratio)
# Method in brief: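 Test compounds are pin-transferred onto FXR-bla HEK 293T cells, then chenodeoxycholic acid is added at 50 uM final. After 16 h at 37 °C, LiveBLAzer B/G substrate is applied for 2 h at room temperature and fluorescence read.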
# [6] = target: Bile acid receptor (Homo sapiens) (UniProt Q96RI1); assay: qHTS assay to identify small molecule agonists of the farnesoid-X-receptor (FXR) signaling pathway (AID 743220; active means well fitted activation curve with a large enough effect in the signal ratio in the repeat runs, not every such curve was filed as active; the % refers to the signal ratio)
# Method in brief: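 FXR-UAS-bla HEK 293T cells carrying a UAS-driven beta-lactamase reporter were plated for 5 h at 37C/5% CO2, then exposed to DMSO-dissolved Tox21 10K compounds for 16 h at 37C. A LiveBLAzer B/G FRET substrate was loaded for 2 h at room temperature before fluorescence reading.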
# [7] = qHTS assay to identify small molecule antagonists of the farnesoid-X-receptor (FXR) signaling pathway - cell viability counter screen (AID 743221; active means well fitted cell-killing curve with a large enough effect in the repeat runs, not every such curve was filed as active; further: nearly all actives have a fitted effect of over 50% in size; further: potency means the concentration at half of the fitted maximal effect)
# Method in brief: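 Luminescence from CellTiter-Glo measures cytotoxicity in GeneBLAzer FXR-UAS-bla HEK 293T cells. Cells were exposed to compounds with 50 uM chenodeoxycholic acid (final) for 16 h at 37 C, in wells also used for the reporter readout.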
# [8] = target: Vitamin D3 receptor (Homo sapiens) (UniProt P11473); assay: qHTS assay to identify small molecule agonists of the vitamin D receptor (VDR) signaling pathway (AID 743222; calls by dose curve)
# Method in brief: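 Tox21 cell reporter format: VDR-bla line, 16 h compound exposure in 5% CO2 at 37C, then fluorescence intensity after 2 h with LiveBLAzer B/G FRET substrate.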
# [9] = target: Vitamin D3 receptor (Homo sapiens) (UniProt P11473); assay: qHTS assay to identify small molecule antagonists of the vitamin D receptor (VDR) signaling pathway (AID 743223; active means well fitted inhibition curve with a large enough effect in the signal ratio in the repeat runs, not every such curve was filed as active; the % refers to the signal ratio; further: potency means the concentration at half of the fitted maximal effect)
# Method in brief: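 Antagonist mode uses 1alpha,25-dihydroxyvitamin D3 at 3 nM final as stimulus. VDR-bla cells receive compounds in DMSO, incubate 16 h at 37C, then a beta-lactamase FRET substrate for 2 h at room temperature before fluorescence measurement.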
# [10] = qHTS assay to identify small molecule agonists of the vitamin D receptor (VDR) signaling pathway - cell viability counter screen (AID 743224); further: nearly all actives have a fitted effect of over 50% in size; further: potency means the concentration at half of the fitted maximal effect
# Method in brief: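 CellTiter-Glo viability readout on VDR-bla cells, measured after 16 h of compound treatment at 37C in the same wells.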
# [11] = qHTS assay to identify small molecule antagonists of the vitamin D receptor (VDR) signaling pathway - cell viability counter screen (AID 743225); further: nearly all actives have a fitted effect of over 50% in size; further: potency means the concentration at half of the fitted maximal effect
# Method in brief: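 Read-out: CellTiter-Glo luminescence measured 30 min after reagent addition at room temperature. Cells were VDR-bla HEK 293T exposed 16 h at 37C, 5% CO2, to compound with 3 nM final calcitriol agonist.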
# [12] = qHTS assay to identify small molecule agonists of the NFkB signaling pathway - cell viability counter screen (AID 1159515; calls by dose curve; further: nearly all actives have a fitted effect of over 55% in size; further: potency means the concentration at half of the fitted maximal effect)
# Method in brief: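 Tox21 library compounds were tested for cytotoxicity against NFkB-bla ME-180 cells during a 5 hr exposure at 37 C. CellTiter-Glo luminescence served as the viability read-out.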
# [13] = target: Nuclear receptor ROR-gamma (Homo sapiens) (UniProt P51449); assay: qHTS assay to identify small molecule antagonists of the retinoid-related orphan receptor gamma (ROR-gamma) signaling pathway (AID 1159521; further: nearly all actives have a fitted effect of over 50% in size; further: potency means the concentration at half of the fitted maximal effect)
# Method in brief: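 CHO Tet-on RORγ, RORE-luc reporter. Cpd 2 h pre-incubation, then dox hyclate 1 uM final, 16 h, 37 C/5% CO2. ONE-Glo luminescence; decrease = antagonist.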
# [14] = qHTS assay to identify small molecule agonists of the AP-1 signaling pathway - cell viability counter screen (AID 1159525; calls by dose curve; further: nearly all actives have a fitted effect of over 55% in size; further: potency means the concentration at half of the fitted maximal effect)
# Method in brief: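 Intracellular ATP by Cell Titer Glo luminescence (30 min, RT) in the same ME-180 AP-1-bla wells after the 5 h compound exposure at 37 °C. Normalised to tetra n-octyl ammonium bromide and DMSO controls.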
# [15] = qHTS assay to identify small molecule agonists of the AP-1 signaling pathway (AID 1159526; calls by dose curve)
# [16] = target: Retinoic acid receptor RXR-alpha (Homo sapiens) (UniProt P19793); assay: qHTS assay to identify small molecule agonists of the RXR signaling pathway (AID 1159527; calls by dose curve; further: nearly all actives have a fitted effect of over 35% in size)
# Method in brief: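 Read-out: beta-lactamase FRET ratio (405 nm excitation, 460 and 530 nm emission) after 2 hr substrate loading at room temperature. Cells were RXR-alpha-UAS-bla HEK 293T treated with compounds for 16 hr in 2% charcoal-stripped FBS medium.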
# [17] = qHTS assay to identify small molecule agonists of the farnesoid-X-receptor (FXR) signaling pathway - cell viability counter screen (AID 743218); further: nearly all actives have a fitted effect of over 45% in size; further: potency means the concentration at half of the fitted maximal effect
# Method in brief: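 Quantitative HTS counter screen measuring ATP-based viability via CellTiter-Glo luminescence in HEK 293T cells carrying a UAS-driven beta-lactamase reporter, after 16 h compound exposure at 37 C.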
# [18] = qHTS assay to identify small molecule agonists of the endoplasmic reticulum stress response signaling pathway (AID 1159516; active means well fitted activation curve with a large enough effect in the signal ratio in the repeat runs, not every such curve was filed as active; the % refers to the signal ratio)
# Method in brief: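 Fluorescence at 460 and 530 nm (405 nm excitation) reports beta-lactamase from an ER stress response element in HeLa cells treated 5 hr at 37 C.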
# [19] = qHTS assay to identify small molecule agonists of the endoplasmic reticulum stress response signaling pathway - cell viability counter screen (AID 1159517; calls by dose curve; further: nearly all actives have a fitted effect of over 50% in size; further: potency means the concentration at half of the fitted maximal effect)
# Method in brief: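 ESRE-bla HeLa cells (1,500/well) were plated overnight at 37 C and exposed to compounds for 5 hr. After the 2 hr beta-lactamase substrate read, CellTiter-Glo went into the same wells, and luminescence was read after 30 min at room temperature.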
# [20] = qHTS assay to identify small molecule antagonists of the retinoid-related orphan receptor gamma (ROR-gamma) signaling pathway - cell viability counter screen (AID 1159520); further: nearly all actives have a fitted effect of over 50% in size; further: potency means the concentration at half of the fitted maximal effect
# Method in brief: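 Cytotoxicity was read from cellular ATP (CellTiter-Glo luminescence) after 16 hr at 37 C with 1 uM doxycycline induction. The inducer was added 2 hr after compound transfer to Tet-on ROR gamma CHO cells.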
# Chain of Retinoic acid receptor RXR-alpha (Homo sapiens) (P19793 whole entry, looked up): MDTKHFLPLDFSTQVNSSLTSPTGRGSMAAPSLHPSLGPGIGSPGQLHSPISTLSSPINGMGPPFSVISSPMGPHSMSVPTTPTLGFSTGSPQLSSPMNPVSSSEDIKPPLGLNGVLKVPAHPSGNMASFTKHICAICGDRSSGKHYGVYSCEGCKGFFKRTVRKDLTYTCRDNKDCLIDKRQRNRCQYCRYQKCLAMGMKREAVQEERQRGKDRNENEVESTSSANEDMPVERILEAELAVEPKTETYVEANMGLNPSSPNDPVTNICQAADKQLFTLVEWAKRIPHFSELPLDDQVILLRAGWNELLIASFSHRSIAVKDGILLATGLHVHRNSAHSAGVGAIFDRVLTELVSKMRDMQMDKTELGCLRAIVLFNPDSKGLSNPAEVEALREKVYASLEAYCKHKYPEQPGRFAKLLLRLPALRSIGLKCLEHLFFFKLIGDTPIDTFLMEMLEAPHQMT
# Chain of Bile acid receptor (Homo sapiens) (Q96RI1 whole entry, looked up): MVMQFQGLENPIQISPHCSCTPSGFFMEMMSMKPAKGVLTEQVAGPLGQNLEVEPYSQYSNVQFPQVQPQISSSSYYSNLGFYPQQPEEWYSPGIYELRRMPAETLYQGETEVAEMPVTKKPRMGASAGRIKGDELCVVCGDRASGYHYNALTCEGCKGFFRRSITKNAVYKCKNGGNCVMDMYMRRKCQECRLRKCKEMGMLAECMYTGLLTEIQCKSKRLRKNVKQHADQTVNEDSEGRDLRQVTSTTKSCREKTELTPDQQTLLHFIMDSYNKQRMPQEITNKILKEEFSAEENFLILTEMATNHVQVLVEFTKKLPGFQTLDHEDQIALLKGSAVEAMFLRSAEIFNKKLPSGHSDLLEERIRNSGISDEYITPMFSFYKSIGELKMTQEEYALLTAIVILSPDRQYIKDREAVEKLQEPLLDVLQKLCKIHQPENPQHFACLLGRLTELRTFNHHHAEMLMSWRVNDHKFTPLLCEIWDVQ
# Chain of Peroxisome proliferator-activated receptor delta (Homo sapiens) (Q03181 whole entry, looked up): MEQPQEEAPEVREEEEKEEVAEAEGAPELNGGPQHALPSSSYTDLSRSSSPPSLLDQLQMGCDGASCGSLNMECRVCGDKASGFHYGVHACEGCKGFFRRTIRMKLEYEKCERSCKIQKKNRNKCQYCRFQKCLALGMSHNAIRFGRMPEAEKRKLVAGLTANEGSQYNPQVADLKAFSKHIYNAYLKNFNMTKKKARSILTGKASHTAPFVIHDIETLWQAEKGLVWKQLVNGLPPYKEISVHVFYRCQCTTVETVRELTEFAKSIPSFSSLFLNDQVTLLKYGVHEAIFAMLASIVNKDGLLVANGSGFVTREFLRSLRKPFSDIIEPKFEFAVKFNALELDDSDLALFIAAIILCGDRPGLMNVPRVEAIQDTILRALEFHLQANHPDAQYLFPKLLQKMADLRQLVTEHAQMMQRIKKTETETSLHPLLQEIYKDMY
# Chain of Vitamin D3 receptor (Homo sapiens) (P11473 whole entry, looked up): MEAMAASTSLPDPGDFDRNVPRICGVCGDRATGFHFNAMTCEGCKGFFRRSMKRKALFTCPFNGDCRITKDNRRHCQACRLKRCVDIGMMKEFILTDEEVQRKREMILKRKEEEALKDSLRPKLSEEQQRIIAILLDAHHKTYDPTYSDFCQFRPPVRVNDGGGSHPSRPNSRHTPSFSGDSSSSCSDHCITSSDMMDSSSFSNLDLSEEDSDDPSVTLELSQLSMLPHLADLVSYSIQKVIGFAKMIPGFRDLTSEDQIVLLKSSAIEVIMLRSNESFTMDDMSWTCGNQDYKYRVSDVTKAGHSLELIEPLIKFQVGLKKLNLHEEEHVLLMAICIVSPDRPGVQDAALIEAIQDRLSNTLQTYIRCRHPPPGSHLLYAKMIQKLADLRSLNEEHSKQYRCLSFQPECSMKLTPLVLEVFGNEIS
SMILES,Potency [1],Potency [2],Potency [3],Potency [4],Potency [5],Potency [6],Potency [7],Potency [8],Potency [9],Potency [10],Potency [11],Potency [12],Potency [13],Potency [14],Potency [15],Potency [16],Potency [17],outcome [18],Potency [19],Potency [20]
CC(=O)C1=C(C)[C@@H]2C[C@@]3(C1)[C@H](C)CC[C@H]3C2(C)C,inactive,inactive,inactive,inactive,inactive,inactive,inactive,inactive,inactive,inactive,inactive,inactive,inactive,inactive,inactive,inactive,,,,
CNCCC(Oc1ccc(C(F)(F)F)cc1)c1ccccc1 (centres undefined),27.2 µM (active) and 29.8 µM (active),,17.2 µM (active) and 21.1 µM (active),,,,48.4 µM (active),inactive,,48.4 µM (active) and inactive,,,,inactive,,,21.6 µM (active),inactive,inactive,inactive
O=C(Nc1ccccc1SSc1ccccc1NC(=O)c1ccccc1)c1ccccc1,19.6 µM (active) and 12.3 µM (active),,12.4 µM (active) and 11 µM (active),,,,inactive,,,12.4 µM (active) and 12.3 µM (active),,inactive,8.68 µM (active) and 17.2 µM (active),inactive,,,inactive,,inactive,24.3 µM (active)
c1cc(C(c2ccc(OCC3CO3)cc2)C(c2ccc(OCC3CO3)cc2)c2ccc(OCC3CO3)cc2)ccc1OCC1CO1 (centres undefined),inactive,,,,,,inactive,,,inactive,inactive,inactive,,inactive,,,,,inactive,inactive
CC(COc1ccccc1)N(CCCl)Cc1ccccc1 (centres undefined),inactive,inactive,inactive,inactive,,,inactive,inactive,inactive,inactive,inactive,inactive,49.1 µM (active) and inactive,inactive,,inactive,49 µM (active) and inactive,,inactive,49.1 µM (active) and 54.5 µM (active) and 29.8 µM (active)
CC(C)(c1ccccc1)c1ccc(Nc2ccc(C(C)(C)c3ccccc3)cc2)cc1,inactive,,inactive,,,,inactive,,,inactive,inactive,inactive,24.3 µM (active) and inactive,inactive,,,inactive,,inactive,inactive
CC[C@H]1CN2CCc3cc(OC)c(OC)cc3[C@@H]2C[C@@H]1C[C@H]1NCCc2cc(OC)c(OC)cc21,43.8 µM (active),inactive,,438 nM (active),,,inactive,inactive,0.492 µM (active),19.6 µM (active) and inactive,inactive,inactive,173 nM (active) and 750 nM (active),inactive,,,27.6 µM (active) and inactive,,6.94 µM (active) and 4.25 µM (active),
BrC1CCC(Br)C(Br)CCC(Br)C(Br)CCC1Br (centres undefined),26.1 µM (active),inactive,10.4 µM (active),inactive,,inactive,inactive,inactive,inactive,18.5 µM (active),16.5 µM (active),inactive,27.2 µM (active) and 58 µM (active),inactive,,inactive,inactive and 20.8 µM (active),,inactive,43.1 µM (active)
Cc1ccc(S(=O)(=O)Oc2ccc(N=Nc3ccc(-c4ccc(N=Nc5c(O)ccc6cc(S(=O)(=O)O)cc(S(=O)(=O)O)c56)c(C)c4)cc3C)cc2)cc1,,inactive,,inactive,inactive,inactive,inactive,,inactive,inactive,inactive,inactive,,inactive,,inactive,inactive,,inactive,
Oc1ccc(Cl)cc1Cc1cc(Cl)ccc1O,44.4 µM (active) and 30.9 µM (active) and 29.8 µM (active),inactive,,55.9 µM (active) and inactive,,inactive,inactive,inactive,,11.2 µM (active) and 38.9 µM (active),28 µM (active) and 6.74 µM (active),inactive,,55.9 µM (active),,inactive,49 µM (active),,54.9 µM (active) and inactive,
Nc1nc2ccccc2[nH]1,inactive,,inactive,,inactive,inactive,inactive,inactive,inactive,inactive,inactive,inactive,,inactive,,inactive,inactive,,inactive,inactive
Oc1c(Cl)cc(Cl)c(Cl)c1Cc1c(O)c(Cl)cc(Cl)c1Cl,27.5 µM (active) and 13.3 µM (active),,38.8 µM (active) and 24.5 µM (active),,,inactive,48.9 µM (active),,,24.5 µM (active) and 21.9 µM (active) and 2.66 µM (active),54.8 µM (active) and 27.5 µM (active) and 9.52 µM (active),34.6 µM (active) and 43.6 µM (active),966 nM (active) and 1.37 µM (active) and 841 nM (active),27.5 µM (active),,,21.8 µM (active) and 24.5 µM (active),,17.3 µM (active) and 49 µM (active),1.53 µM (active) and 1.93 µM (active) and 1.68 µM (active)

# — PubChem BioAssay (Tox21)
